Source: PubChem BioAssay AID1159580 (chemical genetic matrix, 2015)
“And” between values parts separate entries of the source, which are not always exact repeats. Equal values may be shown once. Hit rate of the full screen: of about 5,500 compounds, about 2,000 (36%) were called active. About 18% were inconclusive and are not listed. No stated cut-off is given here; in the data, active means normalized growth mostly below about 0.91 (no sharp cut-off); inconclusive means no clear call, values can overlap the other calls; inactive means mostly above about 0.92. The list shows a part of the results.

Test: chemical genetic growth profiling, strain panel (AID 1159580);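 further: tested at 20 µM; growth read once vehicle control cultures reached saturation at 30 °C; 1 = growth at the plate median or of vehicle wells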
Conditions: S. cerevisiae deletion strains, growth OD

Measured: normalized growth

CCOC(=O)C1=C[C@]2(CC)CCCN3CCc4c(n1c1ccccc41)[C@@H]32
inactive: locus YAL021C, strain ccr4, stronger effect = lower value 1.03 | locus YAL026C, strain drs2, stronger effect = lower value 1.02 | locus YAL030W, strain snc1, stronger effect = lower value 1.03 | locus YBL061C, strain skt5, stronger effect = lower value 1.02 | locus YBR009C, strain hhf1, stronger effect = lower value 1.02 | locus YBR021W, strain FUR4, stronger effect = lower value 1.02 | locus YBR023C, strain chs3, stronger effect = lower value 1.03 | locus YBR171W, strain sec66, stronger effect = lower value 1.02 | locus YBR229C, strain ROT2, stronger effect = lower value 0.957 | locus YBR231C, strain swc5, stronger effect = lower value 1.02 | locus YBR279W, strain paf1, stronger effect = lower value 1.01 | locus YCL011C, strain gbp2, stronger effect = lower value 1.03 | locus YCL016C, strain dcc1, stronger effect = lower value 1.02 | locus YCL029C, strain bik1, stronger effect = lower value 0.974 | locus YCL061C, strain MRC1, stronger effect = lower value 1.02 | locus YCL069W, strain vba3, stronger effect = lower value 1.02 | locus YCR088W, strain abp1, stronger effect = lower value 1.02 | locus YDL005C, strain med2, stronger effect = lower value 1.02 | locus YDL035C, strain GPR1, stronger effect = lower value 0.977 | locus YDL040C, strain nat1, stronger effect = lower value 1.03 | locus YDL074C, strain BRE1, stronger effect = lower value 0.928 | locus YDL101C, strain DUN1, stronger effect = lower value 0.957 | locus YDL134C, strain PPH21, stronger effect = lower value 0.998 | locus YDL185W, strain tfp1, stronger effect = lower value 0.985 | locus YDL192W, strain arf1, stronger effect = lower value 0.975 | locus YDR001C, strain nth1, stronger effect = lower value 1.03 | locus YDR069C, strain doa4, stronger effect = lower value 1.05 | locus YDR101C, strain arx1, stronger effect = lower value 0.969 | locus YDR137W, strain rgp1, stronger effect = lower value 0.967 | locus YDR150W, strain NUM1, stronger effect = lower value 0.984 | locus YDR159W, strain sac3, stronger effect = lower value 1.02 | locus YDR162C, strain NBP2, stronger effect = lower value 0.937 | locus YDR195W, strain ref2 1.07 | locus YDR297W, strain sur2, stronger effect = lower value 1.02 | locus YDR318W, strain mcm21, stronger effect = lower value 0.969 | locus YDR334W, strain swr1, stronger effect = lower value 1.03 | locus YDR335W, strain msn5, stronger effect = lower value 1.01 | locus YDR388W, stronger effect = lower value 0.97 | locus YDR392W, strain spt3, stronger effect = lower value 0.979 | locus YDR502C, strain sam2, stronger effect = lower value 0.947 | locus YEL003W, strain gim4, stronger effect = lower value 1.02 | locus YEL037C, strain rad23, stronger effect = lower value 1.01 | locus YEL061C, strain CIN8 (second series), stronger effect = lower value 1.04 | locus YEL061C, strain CIN8, stronger effect = lower value 0.979 | locus YER015W, strain faa2, stronger effect = lower value 1.03 | locus YER016W, strain bim1, stronger effect = lower value 1.01 | locus YER110C, stronger effect = lower value 0.975 | locus YER111C, strain swi4, stronger effect = lower value 1.02 | locus YER155C, strain BEM2 (second series), stronger effect = lower value 0.992 | locus YER155C, strain BEM2, stronger effect = lower value 1.01 | locus YER167W, strain BCK2, stronger effect = lower value 1 | locus YFR010W, strain ubp6, stronger effect = lower value 1.03 | locus YGL078C, strain dbp3, stronger effect = lower value 0.979 | locus YGL086W, strain mad1, stronger effect = lower value 0.948 | locus YGL167C, strain pmr1, stronger effect = lower value 1.01 | locus YGL173C, strain kem1, stronger effect = lower value 1.04 | locus YGL227W, strain vid30, stronger effect = lower value 1.03 | locus YGL240W, strain doc1, stronger effect = lower value 1.03 | locus YGL248W, strain PDE1, stronger effect = lower value 0.954 | locus YGL253W, strain hxk2, stronger effect = lower value 1.03 | locus YGR135W, strain pre9, stronger effect = lower value 1 | locus YGR252W, strain gcn5, stronger effect = lower value 1.03 | locus YHR013C, strain ard1, stronger effect = lower value 1.01 | locus YHR027C, strain rpn1, stronger effect = lower value 1.03 | locus YHR030C, strain SLT2, stronger effect = lower value 0.994 and 1.01 | locus YHR079C, strain IRE1 (second series), stronger effect = lower value 0.985 | locus YHR079C, strain IRE1, stronger effect = lower value 1.03 | locus YHR094C, strain hxt1, stronger effect = lower value 0.977 | locus YHR129C, strain ARP1, stronger effect = lower value 0.987 | locus YHR142W, strain chs7, stronger effect = lower value 1.01 | locus YHR200W, strain rpn10, stronger effect = lower value 0.979 | locus YIL066C, strain RNR3, stronger effect = lower value 0.946 | locus YIL073C, strain SPO22, stronger effect = lower value 1.02 | locus YIL125W, strain kgd1, stronger effect = lower value 0.985 | locus YIR030C, strain dcg1, stronger effect = lower value 0.981 | locus YJL092W, strain hpr5, stronger effect = lower value 1.02 | locus YJL095W, strain BCK1 (second series), stronger effect = lower value 1.01 | locus YJL095W, strain BCK1, stronger effect = lower value 0.867 and 1.02 | locus YJL115W, strain asf1, stronger effect = lower value 1.05 | locus YJL129C, strain trk1, stronger effect = lower value 1.01 | locus YJL134W, strain LCB3, stronger effect = lower value 0.991 | locus YJL154C, strain vps35, stronger effect = lower value 1.01 | locus YJL164C, strain tpk1, stronger effect = lower value 1.01 | locus YJL166W, strain qcr8, stronger effect = lower value 1.02 | locus YJL168C, strain set2, stronger effect = lower value 0.979 | locus YJL187C, strain SWE1 (second series), stronger effect = lower value 0.927 | locus YJR043C, strain POL32, stronger effect = lower value 0.941 | locus YJR066W, strain TOR1, stronger effect = lower value 0.967
